Consider 40 compounds from the supplement of paper PMC8975748.

Where a name gives a salt, the structure may show the parent alone.

This test concerns Saccharomyces cerevisiae BY4741 SeMeCo community. The test can be described thus: z-score of subpopulation abundance vs DMSO median, subpopulation auxotrophic for HM; higher = larger share of this subpopulation than in DMSO controls. The note with it: 10 µM; 24 h; SM minimal medium; subpopulation (auxotrophy): HM. The procedure: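 Fluorescent four-plasmid SeMeCo (self-establishing metabolically cooperating S. cerevisiae BY4741 community; plasmids pH-mRuby2, pL-mWasabi, pU-eCFP, pM-TagRFP657) was grown 24 h in minimal SM medium with each Selleck FDA-approved drug at 10 µM in 384-well plates. Cells were fixed and imaged by high-content confocal microscopy. For each auxotrophic subpopulation (and the prototroph), a z-score gives the deviation from the DMSO vehicle-control population median.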
In the case of `Cc1cc(NS(=O)(=O)c2ccc(N)cc2)nc(C)n1` [sulfaisodimidine], the “z-score of subpopulation abundance” value worked out at 0.38.

As for `C1N2CN3CN1CN(C2)C3` [Methenamine], the “z-score of subpopulation abundance” value stood at 1.35.

As for `C[C@@H]1CC(=O)NN=C1c1ccc(NN=C(C#N)C#N)cc1` [Levosimendan], the “z-score of subpopulation abundance” value worked out at 0.22.

Regarding `COCCCN1CCC(NC(=O)c2cc(Cl)c(N)c3c2OCC3)CC1` [Prucalopride], the “z-score of subpopulation abundance” value was found to be 0.24.

As for `Nc1nc2[nH]cc(CCc3ccc(C(=O)N[C@@H](CCC(=O)O)C(=O)O)cc3)c2c(=O)[nH]1` [Pemetrexed Disodium Hydrate], the “z-score of subpopulation abundance” value is -4.93.

With `C#C[C@]1(O)CC[C@H]2[C@@H]3CCc4cc(O)ccc4[C@H]3CC[C@@]21C` [Ethinyl Estradiol], the “z-score of subpopulation abundance” value is 0.

As to `COc1ccnc(C[S+]([O-])c2nc3cc(-n4cccc4)ccc3[nH]2)c1C` (stereo not given) [Ilaprazole], the “z-score of subpopulation abundance” value turned out to be 0.96.

As to `N[C@@H]1CONC1=O` [D-Cycloserine], the “z-score of subpopulation abundance” value was -0.26.

Turning to `Cc1cccc(Nc2ccccc2C(=O)O)c1C` [Mefenamic Acid], the “z-score of subpopulation abundance” value was -0.11.

Take `COc1cccc2c1C(=O)c1c(O)c3c(c(O)c1C2=O)CC(O)(C(=O)CO)CC3OC1CC(N)C(O)C(C)O1` (stereo not given) [Doxorubicin (Adriamycin) HCl]: the “z-score of subpopulation abundance” value was -2.19.

Turning to `CC[C@H]1OC(=O)C[C@@H](O)[C@H](C)[C@@H](O[C@@H]2O[C@H](C)[C@@H](O)[C@H](N(C)C)[C@H]2O)[C@@H](CCN2C[C@H](C)C[C@H](C)C2)C[C@@H](C)C(=O)/C=C/C(C)=C/[C@@H]1CO[C@@H]1O[C@H](C)[C@@H](O)[C@@H](OC)[C@H]1OC` [Tilmicosin phosphate], the “z-score of subpopulation abundance” value was -0.03.

For `Cn1c(=O)c2c(ncn2CC(O)CO)n(C)c1=O` (stereo not given) [Dyphylline], the “z-score of subpopulation abundance” value was -0.97.

`C=CCc1ccc(O)c(-c2ccc(O)c(CC=C)c2)c1` [Honokiol]: the “z-score of subpopulation abundance” value was -0.9.

Take `CC(C(=O)O)c1ccc2c(c1)Cc1cccnc1O2` (stereo not given) [Pranoprofen]: the “z-score of subpopulation abundance” value was found to be 0.14.

`N[C@@H]1CCCCN(c2c(F)cc3c(=O)c(C(=O)O)cn(C4CC4)c3c2Cl)C1` [Besifloxacin HCl]: the “z-score of subpopulation abundance” value is -0.14.

With `CNCC[C@@H](Oc1ccccc1C)c1ccccc1` [Atomoxetine HCl], the “z-score of subpopulation abundance” value is -0.84.

As to `CN1CC2c3ccccc3Oc3ccc(Cl)cc3C2C1` (stereo not given) [Asenapine maleate], the “z-score of subpopulation abundance” value was -0.76.

Consider `C[C@H](NCc1ccc(OCc2cccc(F)c2)cc1)C(N)=O` [Safinamide], for which the “z-score of subpopulation abundance” value is 0.41.

`O=C(O)Cc1ccccc1Nc1c(Cl)cccc1Cl` [Diclofenac acid]: the “z-score of subpopulation abundance” value amounted to 0.14.

As for `CCOC(=O)C1=C(COCCN)NC(C)=C(C(=O)OC)[C@@H]1c1ccccc1Cl` [Levamlodipine], the “z-score of subpopulation abundance” value is 4.13.

Regarding `O=C(O)c1cc(O)c2c(c1)[C@H]([C@H]1c3cc(C(=O)O)cc(O)c3C(=O)c3c(O[C@@H]4O[C@H](CO)[C@@H](O)[C@H](O)[C@H]4O)cccc31)c1cccc(O[C@@H]3O[C@H](CO)[C@@H](O)[C@H](O)[C@H]3O)c1C2=O` [Sennoside A], the “z-score of subpopulation abundance” value was -1.46.

`CN(C)CCC=C1c2ccccc2C(C)(C)c2ccccc21` [Melitracen hydrochloride]: the “z-score of subpopulation abundance” value was -0.45.

In the case of `Nc1ccc(S(=O)(=O)Nc2ncccn2)cc1` [Sulfadiazine], the “z-score of subpopulation abundance” value was -0.44.

For `Cc1cc(C)nc(O)n1.O=C(Nc1ccc([N+](=O)[O-])cc1)Nc1ccc([N+](=O)[O-])cc1` [Nicarbazin], the “z-score of subpopulation abundance” value is -0.62.

With `CCCCCCCCc1ccc(CCC(N)(CO)CO)cc1` [Fingolimod], the “z-score of subpopulation abundance” value is -1.86.

As for `COc1cc(C(C)=O)ccc1OCCCN1CCC(c2noc3cc(F)ccc23)CC1` [Iloperidone], the “z-score of subpopulation abundance” value amounted to 0.05.

Regarding `CO[C@@]1(NC(=O)Cc2cccs2)C(=O)N2C(C(=O)O)=C(COC(N)=O)CS[C@@H]21` [Cefoxitin sodium], the “z-score of subpopulation abundance” value turned out to be 0.04.

On to `CC(C)[C@H](N)C(=O)OCCOCn1cnc2c(=O)nc(N)[nH]c21` [Valaciclovir HCl], for which the “z-score of subpopulation abundance” value was -0.81.

As to `CCc1cc(C(N)=S)ccn1` [Ethionamide], the “z-score of subpopulation abundance” value stood at 0.03.

`COC(=O)Nc1nc2cc([S+]([O-])c3ccccc3)ccc2[nH]1` (stereo not given) [Oxfendazole]: the “z-score of subpopulation abundance” value is -0.28.

As for `CC[C@H]1OC(=O)[C@H](C)[C@@H](O[C@H]2C[C@@](C)(OC)[C@@H](O)[C@H](C)O2)[C@H](C)[C@@H](O[C@@H]2O[C@H](C)C[C@H](N(C)C)[C@H]2O)[C@](C)(O)C[C@@H](C)C(=O)[C@H](C)[C@@H](O)[C@]1(C)O` [Erythromycin thiocyanate], the “z-score of subpopulation abundance” value was 0.23.

In the case of `CC(=O)[C@@]1(O)CC[C@H]2[C@@H]3C[C@H](C)C4=CC(=O)CC[C@]4(C)[C@H]3CC[C@@]21C` [Medroxyprogesterone], the “z-score of subpopulation abundance” value is -0.02.

For the compound `Cc1ncc([N+](=O)[O-])n1CC(C)O` (stereo not given) [Secnidazole], the “z-score of subpopulation abundance” value is -0.21.

Turning to `COc1c(N2CCNC(C)C2)c(F)cc2c(=O)c(C(=O)O)cn(C3CC3)c12` (stereo not given) [Gatifloxacin], the “z-score of subpopulation abundance” value is -0.89.

As for `CN[C@H]1CC[C@@H](c2ccc(Cl)c(Cl)c2)c2ccccc21` [Sertraline HCl], the “z-score of subpopulation abundance” value is -0.87.

Regarding `C/C=C1\[C@H]2C=C(C)C[C@]1(N)c1ccc(=O)[nH]c1C2` [(-)-Huperzine A (HupA)], the “z-score of subpopulation abundance” value stood at 0.12.

For `Cc1cc(NS(=O)(=O)c2ccc(N)cc2)no1` [Sulfamethoxazole sodium], the “z-score of subpopulation abundance” value is -0.51.

With `C[C@@H]1O[C@@H]1P(=O)(O)O` [Fosfomycin Disodium], the “z-score of subpopulation abundance” value is -0.52.

Consider `C[C@](N)(Cc1ccc(O)c(O)c1)C(=O)O` [Methyldopa], for which the “z-score of subpopulation abundance” value was -0.81.

Consider `CC1(C)S[C@@H]2[C@H](NC(=O)[C@H](C(=O)O)c3ccsc3)C(=O)N2[C@H]1C(=O)O` [Ticarcillin sodium], for which the “z-score of subpopulation abundance” value is 0.42.
